Measurements reported in the supplement of paper PMC8975748.
Counter-ions that a name gives are not always drawn.

These compounds were tested on Saccharomyces cerevisiae BY4741 SeMeCo community (assay: z-score of subpopulation abundance vs DMSO median, subpopulation auxotrophic for LU; higher = larger share of this subpopulation than in DMSO controls). Details: 10 µM; 24 h; SM minimal medium; subpopulation (auxotrophy): LU.
Description: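 Fluorescent four-plasmid SeMeCo (self-establishing metabolically cooperating S. cerevisiae BY4741 community; plasmids pH-mRuby2, pL-mWasabi, pU-eCFP, pM-TagRFP657) was grown 24 h in minimal SM medium with each Selleck FDA-approved drug at 10 µM in 384-well plates. Cells were fixed and imaged by high-content confocal microscopy. For each auxotrophic subpopulation (and the prototroph), a z-score gives the deviation from the DMSO vehicle-control population median.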

| Compound | z-score of subpopulation abundance |
| --- | --- |
| C1N2CN3CN1CN(C2)C3 [Methenamine] | -0.57 |
| CCC(C)(Oc1ccc(C2(c3ccc(OC(C)(CC)C(=O)O)cc3)CCCCC2)cc1)C(=O)O (stereo not given) [Clinofibrate] | -0.18 |
| CN1C(C(=O)Nc2ccccn2)=C(O)c2sc(Cl)cc2S1(=O)=O [Lornoxicam] | -0.21 |
| CN1CCC(=C2c3ccccc3CCc3sccc32)CC1 [Pizotifen Malate] | 0.03 |
| C#C[C@]1(O)CC[C@H]2[C@@H]3CCC4=CC(=O)CC[C@@H]4[C@H]3C(=C)C[C@@]21CC [Etonogestrel] | 0.5 |
| CC[C@H](C)C(=O)O[C@H]1C[C@H](O)C=C2C=C[C@H](C)[C@H](CC[C@@H](O)C[C@@H](O)CC(=O)O)[C@H]21 [Pravastatin] | 0.89 |
| Nc1nc(=O)[nH]cc1F [Flucytosine] | 0.49 |
| CC(=O)OC(C)C[N+](C)(C)C (stereo not given) [Methacholine chloride] | 1.46 |
| Nc1ccc2cc3ccc(N)cc3nc2c1 [Proflavine] | -7.09 |
| COc1cc(/C=C/C(=O)N2CCN(CC(=O)N3CCCC3)CC2)cc(OC)c1OC [Cinepazide maleate] | 0.47 |
| Nc1ccc(/N=N/c2ccccc2)c(N)n1 [Phenazopyridine HCl] | -2.56 |
| OC(CCN1CCCCC1)(c1ccccc1)C1CCCCC1 (stereo not given) [Trihexyphenidyl hydrochloride] | 1.04 |
| COc1ncnc(NS(=O)(=O)c2ccc(N)cc2)c1OC [Sulfadoxine] | 0.85 |
| C[C@@H](O)[C@H]1C(=O)N2C(C(=O)O)=C(S[C@@H]3CN[C@H](C(=O)N(C)C)C3)[C@H](C)[C@H]12 [Meropenem] | -0.26 |
| Nc1ccc(S(=O)(=O)NC(=O)c2ccccc2)cc1 [Sulfabenzamide] | -0.03 |
| COC(=O)C1=C(C)NC(C)=C(C(=O)OC(C)(C)CN(C)CCC(c2ccccc2)c2ccccc2)C1c1cccc([N+](=O)[O-])c1 (stereo not given) [Lercanidipine hydrochloride] | -0.32 |
| CN1CCC[C@@H]1Cc1c[nH]c2ccc(CCS(=O)(=O)c3ccccc3)cc12 [Eletriptan HBr] | -1.12 |
| CC(C(O)c1ccc(O)cc1)N1CCC(Cc2ccccc2)CC1 (stereo not given) [Ifenprodil Tartrate] | -0.38 |
| C#C[C@]1(O)CC[C@H]2[C@@H]3CCc4cc(OC)ccc4[C@H]3CC[C@@]21C [Mestranol] | -0.19 |
| Cc1ccc(Sc2ccccc2N2CCNCC2)c(C)c1 | -0.09 |

| Compound | z-score of subpopulation abundance |
| --- | --- |
| O=C(O)Cc1ccccc1Nc1c(Cl)cccc1Cl [Diclofenac acid] | -0.18 |
| C=CC1=C(C(=O)O)N2C(=O)[C@@H](NC(=O)/C(=N\OCC(=O)O)c3csc(N)n3)[C@H]2SC1 [Cefixime] | -0.02 |
| O=C(NCCN1CCOCC1)c1ccc(Cl)cc1 | 0.18 |
| CC(C(=O)O)c1ccc(C(=O)c2cccs2)cc1 (stereo not given) [Suprofen] | -0.41 |
| Cn1c(=O)c2[nH]cnc2n(C)c1=O [Aminophylline] | 1.06 |
| COc1cccc2c1C(=O)c1c(O)c3c(c(O)c1C2=O)C[C@@](O)(C(=O)CO)C[C@@H]3O[C@H]1C[C@H](N)[C@H](O[C@@H]2CCCCO2)[C@H](C)O1 [Pirarubicin] | 4.15 |
| NC(=N\CCCCCC/N=C(N)/N=C(\N)Nc1ccc(Cl)cc1)/N=C(\N)Nc1ccc(Cl)cc1 [Chlorhexidine diacetate] | -1.43 |
| NC(=O)c1cn(Cc2c(F)cccc2F)nn1 [Rufinamide] | 0.45 |
| O=C1CN(/N=C/c2ccc([N+](=O)[O-])o2)C(=O)N1 [Nitrofurantoin] | -0.11 |
| CCCCCc1ccc(C)cc1O [Amylmetacresol] | 0.24 |
| CN1CC2c3ccccc3Oc3ccc(Cl)cc3C2C1 (stereo not given) [Asenapine maleate] | 0.61 |
| COc1cc(Cc2cnc(N)nc2N)cc(OC)c1OC [Trimethoprim] | 0.14 |
| CN[C@H]1C(=O)N[C@@H]2Cc3ccc(cc3)Oc3cc4cc(c3O[C@@H]3O[C@H](C(=O)O)[C@@H](O)[C@H](O)[C@H]3NC(=O)CCCCCCCCC(C)C)Oc3ccc(cc3Cl)[C@@H](O)[C@@H]3NC(=O)[C@H](NC(=O)[C@@H]4NC(=O)[C@@H](NC2=O)c2cc(cc(O)c2Cl)Oc2cc1ccc2O)c1ccc(O)c(c1)-c1c(O[C@H]2O[C@H](CO)[C@@H](O)[C@H](O)[C@@H]2O)cc(O)cc1[C@@H](C(=O)NCCCN(C)C)NC3=O [Dalbavancin] | -0.56 |
| O=C1OCCN1/N=C/c1ccc([N+](=O)[O-])o1 [Furazolidone] | -5.41 |
| Cc1cc(NS(=O)(=O)c2ccc(N)cc2)nc(C)n1 [sulfaisodimidine] | 0.99 |
| COc1ccc2c3c1O[C@H]1C[C@@H](O)C=C[C@@]31CCN(C)C2 [Galanthamine HBr] | 0.01 |
| CCN(CC)C(=O)C1(c2ccccc2)CC1CN (stereo not given) [Milnacipran HCl] | 0.01 |
| Clc1ccc2c(N3CCN(CCCN4CCN(c5ccnc6cc(Cl)ccc56)CC4)CC3)ccnc2c1 [Piperaquine phosphate] | -0.13 |
| CC1(C)S[C@@H]2[C@H](NC(=O)Cc3ccccc3)C(=O)N2[C@H]1C(=O)O [Benzylpenicillin potassium] | 0.51 |
| Cc1cccc(C)c1NC(=O)C1CCCCN1C (stereo not given) [Mepivacaine HCl] | 0.44 |
